HCMV inh: qHTS Assay for inhibitors of the human cytomegalovirus (HCMV). HFF cells, HCMV-luciferase reporter, 72 h; stronger effect = lower value. activity change, negative = inhibition, % at 57.5 µM. hit rate 4.5% among 410,000. AID 1259415, 2018; in the data active = activity change below about -60%; inconclusive = no clear call, values can overlap the other calls; inactive = above about -39%; note: % is set by controls: 0 for no effect and ±100 for the full control effect
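Human foreskin fibroblasts infected with luciferase-reporter HCMV at MOI 1 PFU/cell, compounds at two doses. Luciferase measured 72 h post infection; normalized to buffer-only basal and Salinomycin (10uM) controls.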
Lassa entry inh: qHTS for Inhibitors of binding or entry into cells for Lassa Virus | Lassa virus pseudotype entry inhibition, cell reporter | Potency, µM (doses to about 37.9 µM), for the others: at the top dose activity change, negative = inhibition, most hits filed as inhibitors | hit rate 1.2% among 300,000; calls by dose curve; tested in HEK293 cells; note: potency is the fitted concentration of half-maximal effect; % is set by controls: 0 for no effect and ±100 for the full control effect; nearly all actives have a fitted effect of over 50% in size
FMDV inh: High Throughput Screening for Foot and Mouth Disease Virus Antivirals. FMDV antiviral cell-based qHTS. Potency, µM (series often up to 57.9 µM), for inactives: top-dose activity change, negative = inhibition, usual class: inhibitors. hit rate 1.2% among 410,000. AID 1159524, 2015; calls by dose curve; tested in HEK293T cells; note: read-out not given here; potency is the fitted concentration of half-maximal effect; % is set by controls: 0 for no effect and ±100 for the full control effect; nearly all actives have a fitted effect of over 45% in size
Marburg entry inh: qHTS for inhibitors of binding or entry into cells for Marburg Virus. AID 540276, 2011. Potency, µM (highest dose often 37.8 µM), inactives show at the top dose activity change, negative = inhibition, most hits filed as inhibitors. Marburg virus pseudotyped entry inhibition, cell reporter. hit rate 1.8% among 300,000; calls by dose curve; tested in HEK293 cells; note: potency is the fitted concentration of half-maximal effect; % is set by controls: 0 for no effect and ±100 for the full control effect
SARS PLpro yeast: qHTS of Yeast-based Assay for SARS-CoV PLP; Potency, µM (top dose mostly 32.9 µM), for inactives: at the top dose activity, positive = growth rescue, hits mostly activators; hit rate 0.19% among 330,000; AID 485353, 2010; S. cerevisiae expressing SARS-CoV PLpro, growth rescue; calls by dose curve; note: potency is the fitted concentration of half-maximal effect; 0% is about no effect; nearly all actives have a fitted effect of over 55% in size
HCV inhibitor: qHTS Assay for Inhibitors of Hepatitis C Virus (HCV); AID 651820, 2012; hit rate 3.4% among 340,000; Potency, µM (series often up to 41.8 µM), inactives show at the highest dose activity change, negative = inhibition, usual class: inhibitors; Huh7.5.1 HCVcc-Cre infection, luciferase reporter, 44 h; active = well fitted inhibition curve with a large enough effect; inconclusive = small, poorly fitted or top-dose-only effect, or another doubt; inactive = no such curve, though single readings can be large or run the other way; note: potency is the fitted concentration of half-maximal effect; % is set by controls: 0 for no effect and ±100 for the full control effect
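Whole-lifecycle infectious HCVcc-Cre system; cells 1,000/well, compound then virus (~0.5 moi) added 4 h after plating, 44 h culture. Luciferase read 15 sec following 15 min substrate incubation, room temp.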
Numbers without * were called inactive; ? = inconclusive; · = not tested or not shown; [ ] = dose if it differs, or a comment. This is a sample that favours compounds with a hit; in the whole collection about 8% have one here.

SMILES	HCMV inh	Lassa entry inh	FMDV inh	Marburg entry inh	SARS PLpro yeast	HCV inhibitor
O=C(CCC(=O)c1ccc(Cl)cc1)OCC(=O)c1ccccc1	-64.8*	19.0%	0.7%	?	-0.5%	?
COc1ccc(C(=O)C(C)Oc2cccc(NC(=O)c3cccc([N+](=O)[O-])c3)c2)cc1 (stereo not given)	-33.6	?	0.0%	?	6.8%	11.2µM*
C[S+](=O)([O-])c1sc(C(=O)NC(=S)NC2CCC(OC(F)(F)F)CC2)c2c1C=CCC2 (stereo not given)	·	·	·	-2.0%[46.1 µM]	·	·
CCOC(=O)c1c[nH]c2ccc3ccccc3c2c1=O	24.6	·	6.8%	·	?	-7.4%
Cc1ccc(CNc2nc(CN3CCNC(=O)C3)nc3ccccc23)o1	·	·	20.7%	·	·	·
Nc1ncnc2c1ncn2[C@@H]1O[C@H](C(=O)NC2CC2)[C@H](O)[C@H]1O	·	·	·	-11.3%	·	·
CC(C)c1ccc(C(C(=O)NC2CCCCC2)N(C(=O)c2csnn2)C2CC2)cc1 (stereo not given)	-27.4	-1.3%[46.1 µM]	5.8%	6.31µM*	4.3%	21.5%
C=CCn1c(O)c(N=NC(=O)c2ccccc2NS(=O)(=O)c2cccs2)c2ccccc21	-95.1*	13.3%	-3.0%	?	-18.6%	17.1%
CC(=O)Nc1ccc(NC(=O)C/C(C)=N/NC(N)=S)cc1	-2.8	·	-16.2%	·	11.2µM*	-0.3%
COc1ccc(-c2cn(Cc3cccc(OC)c3)nn2)cc1	35.5	·	62.8%	·	·	?
CC(C)CCn1c(=O)c2sccc2n2c(CCCC(=O)Nc3ccc(F)c(Cl)c3)nnc12	?	5.6%[46.1 µM]	-8.5%	·	·	·
CC(=O)c1cccc(NC(=O)c2ccc3c(c2)CCCC3)c1	120.7	·	35.2%	·	-5.6%	11.2µM*
COc1ccc(C(C[N+](=O)[O-])C2(c3ccc(OC)c(OC)c3)C(=O)c3ccccc3C2=O)cc1 (stereo not given)	·	15.8µM*	-87.0%	11.2µM*	-86.8%	?
COc1cc(NC(C)=O)c2ncccc2c1Br	-7.0	·	-14.0%	·	·	·
COc1ccc([C@@H]2[C@@H](C(=O)N3CCCC3)CC(=O)N2C(=O)c2ccccc2)cc1	-16.7	·	·	·	·	·
COc1cc(/C=N/NC(=O)c2sc(N)c(C#N)c2C)ccc1O	-34.1	-6.8%	-18.2%	4.47µM*	1.3%	-11.1%
Cc1ccc(-c2noc(-c3ccccc3NC(=O)C3CC(=O)N(c4ccc(C)cc4)C3)n2)cc1 (stereo not given)	53.5	8.8%[46.1 µM]	16.0%	-12.1%[46.1 µM]	·	·
CCCCn1c(O)c(N=NC(=O)c2ccccc2NS(=O)(=O)c2cccs2)c2ccccc21	19.1	?	-4.4%	7.6%	-9.6%	-6.0%
COc1cc2[nH]c(=O)n(CCCCCC(=O)N3CCN(c4ccc(Cl)cc4)CC3)c(=O)c2cc1OC	-12.8	7.1%[46.1 µM]	17.8µM*	-9.8%[46.1 µM]	·	·
CC(=O)Nc1cc(C(F)(F)F)ccc1OCCOc1ccccc1	16.4	-0.1%	-28.3%	-2.9%	·	10µM*
CC1=CC=CC2=NC(=O)CC(C)(C(=O)N(CC(=O)NC3CCCC3)c3ccc(F)cc3)N12 (stereo not given)	-82.2*	·	-1.3%	?	1.2%	-19.7%
Cc1ccc(Cn2c(=N)n(CC(O)COc3ccccc3)c3ccccc32)cc1 (stereo not given)	-35.0	?	0.0%	15.8µM*	-1.0%	?
Cc1ccc(SCC(=O)NCc2ccco2)cc1	25.5	15.6%	27.8%	-10.5%	-17.7%	8.4%
CCOC(=O)Cc1csc(NC(=O)Nc2cccc(Cl)c2)n1	-60.3*	?	?	-5.5%[46.1 µM]	13.5%	?
Cc1nc2c(c(=O)c3ccccc3n2C)c(=O)n1C1CCCC1	56.9	·	·	·	·	·
CCOc1ccc(C2C(C(=O)Nc3ccccc3C)=C(C)Nc3nnnn32)cc1 (stereo not given)	-14.1	-20.8%[46.1 µM]	5.8%	4.7%[46.1 µM]	·	·
N#C/C(=C\C1CC=CCC1)c1nc2ccccc2[nH]1 (stereo not given)	-82.3*	?	?	?	-19.8%	?

Bioassay records deposited in PubChem by National Center for Advancing Translational Sciences (NCATS).
